# Measured values taken from PubChem BioAssay AID624273 (Broad Institute, 2012).
# In all, about 1,000 compounds went through this assay and about 230 (23%) were called active. Not shown: some 1% with an inconclusive outcome. No rule for the calls is given here. Some of the results follow. Results with a measured potency or affinity are listed apart.
# Target: Long-chain-fatty-acid--AMP ligase FadD28 (Mycobacterium tuberculosis (strain ATCC 25618 / H37Rv)) (UniProt P9WQ59)
# Assay: inhibitors of FadD28 bisubstrate probe binding, dose response, biochemical, fluorescence polarization, cherry-pick (AID 624273)
# Details: series mostly up to 50 µM
# Sequence of Long-chain-fatty-acid--AMP ligase FadD28 (Mycobacterium tuberculosis (strain ATCC 25618 / H37Rv)) (P9WQ59 whole entry, looked up): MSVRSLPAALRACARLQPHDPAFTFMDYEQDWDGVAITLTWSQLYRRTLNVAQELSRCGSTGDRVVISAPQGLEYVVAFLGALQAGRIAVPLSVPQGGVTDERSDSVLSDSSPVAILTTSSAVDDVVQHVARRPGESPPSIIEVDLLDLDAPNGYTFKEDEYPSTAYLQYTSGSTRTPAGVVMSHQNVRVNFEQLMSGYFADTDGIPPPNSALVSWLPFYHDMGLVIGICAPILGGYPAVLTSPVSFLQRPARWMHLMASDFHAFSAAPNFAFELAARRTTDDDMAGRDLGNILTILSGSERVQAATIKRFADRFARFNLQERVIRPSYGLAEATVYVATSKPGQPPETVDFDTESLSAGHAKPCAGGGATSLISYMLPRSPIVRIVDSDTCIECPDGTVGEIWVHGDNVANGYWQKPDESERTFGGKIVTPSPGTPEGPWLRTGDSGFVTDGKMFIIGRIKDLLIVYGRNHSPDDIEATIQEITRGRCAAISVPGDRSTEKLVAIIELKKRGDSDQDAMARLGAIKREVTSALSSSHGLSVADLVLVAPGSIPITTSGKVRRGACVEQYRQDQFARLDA
row,Structure (SMILES),outcome
1,Cc1nn(C(=O)c2ccco2)c(C)c1Br,inactive
2,Cc1cc(NC(=O)Nc2cccc3ccccc23)no1,inactive
3,COc1ccc2nc(-c3ccc(F)cc3)sc2c1,inactive
4,O=C(NC(=S)NCc1nc2ccccc2[nH]1)c1ccccc1F,inactive
5,Cc1ccc(C(=O)NN2C(=O)/C(=C/c3cccn3C)SC2=S)cc1,inactive
6,C=CCSc1nc(=O)n2cccc(C)c2n1,inactive
7,c1ccc(-c2cnn3c(-c4ccccc4)c(-c4ccccc4)nc3n2)cc1,inactive
8,O=C(COc1ccccc1-c1ccccc1)NCc1cccc(Cl)c1,inactive
9,COc1ccc(CNCCc2ccc3c(c2)OCO3)cc1Br,inactive
10,CC(C)c1ccc(NC(=O)CCCC(=O)NCCc2ccccc2)cc1,inactive
11,CC(C)(C)c1ccc(NC(=O)C(=O)C2C(=O)Nc3ccccc32)cc1 (centres undefined),inactive
12,COC(=O)c1c(N(S(C)(=O)=O)S(C)(=O)=O)sc2c1CCN(c1ncc(C(F)(F)F)cc1Cl)C2,inactive
13,CCOC(=O)C1=C(C)OC(N)=C(C#N)C1c1cc(F)ccc1F (centres undefined),inactive
14,Cc1cc(C)n2nc3nc(N4CCCC4)nc(-c4ccccc4)c3c2n1,inactive
15,CC(=O)NN1C(=O)/C(=C\c2ccc(Br)o2)SC1=S,inactive
16,O=C(CSc1nc2ccsc2c(=O)n1Cc1ccc(C(=O)O)cc1)NCc1ccco1,inactive
17,Cc1nn(CCc2nn[nH]n2)c2nc(-c3ccc(C4CCCCC4)cc3)cc(C(F)(F)F)c12,inactive
18,O=C(CSc1nc2ccccc2[nH]1)NC1CCCc2ccccc21 (centres undefined),inactive
19,CCOC(=O)c1[nH]nc2c1C(=O)N(CC)C2=O,inactive
20,Cc1cc(-n2c(C)cc(C(=O)COc3ccc(F)c(F)c3)c2C)no1,inactive
21,COc1ccc(OCC(=O)NNC(=O)C(=O)N2CCCC2)cc1,inactive
22,COc1ccc(S(=O)(=O)N(C)C[C@H]2Oc3ccc(NC(=O)Nc4ccc5c(c4)OCO5)cc3C(=O)N([C@H](C)CO)C[C@@H]2C)cc1,inactive
23,O=C(CSc1nnc(CNC(=O)C23CC4CC(CC(C4)C2)C3)n1-c1ccccc1)Nc1ccc(F)cc1,inactive
24,CCCCCCCCCCCCC(=O)CCCCC(=O)O,inactive
25,COc1ccc(OC)c(NC(=O)c2nnn(CCc3ccccc3)c2N)c1,inactive
26,O=C(Nc1ccc(Cc2ccncc2)cc1)C1CCC(N2C(=O)C3C4C=CC(C4)C3C2=O)CC1 (centres undefined),inactive

row,Structure (SMILES),outcome
1,COc1ccc(N2CC(C(=O)Nc3cccnc3)CC2=O)cc1 (centres undefined),inactive
2,COc1ccc(CN2CCC(C(=O)Nc3ccc(Oc4cccnc4)cc3)CC2)c(C)c1C,inactive
3,O=C(COc1ccccc1)Nc1ccc(CN2CCCCC2)cc1,inactive
4,COc1ccc(N(CC(=O)NC2CCCCC2)C(=O)CCC(=O)Nc2nc(C)cs2)cc1,inactive
5,CCOC(=O)CSc1nc(C)c2ccccc2n1,inactive
6,CCOC(=O)c1ccc(NS(=O)(=O)c2ccc3c(c2)NC(=O)CCS3)cc1,inactive
7,CCOC(=O)c1ccc(Nc2cc(C)nc(-c3ccccc3O)n2)cc1,inactive
8,COc1cc2[nH]c(Cl)c([N+](=O)[O-])c2cc1OC,inactive
9,CCC1CCC(C(=O)NNC(=O)c2cc(-c3ccco3)[nH]n2)CC1 (centres undefined),inactive
10,CCOC(=O)C1CCCN(C(=O)C2c3ccccc3Oc3ccccc32)C1 (centres undefined),inactive
11,CCOC(=O)C1CCCN(C(=O)c2cc(Nc3ccc(OC)c(OC)c3)nc3ccccc23)C1 (centres undefined),inactive
12,CCCCc1c(O)nc(SCC(=O)N2CCOCC2)n(-c2ccc(OC)cc2)c1=O,inactive
13,CCOc1ccc(-c2nnc(SCC(=O)N3CCCC3)o2)cc1,inactive
14,Cn1c(=O)c2c(ncn2Cc2ccc(Cl)cc2)n(C)c1=O,inactive
15,COc1ccc2c(C)cc(SCC(=O)N(C)C3CCS(=O)(=O)C3)nc2c1 (centres undefined),inactive
16,Cc1ccccc1Nc1ccc([N+](=O)[O-])cn1,inactive
17,O=C(COC(=O)c1ccccc1NC(=O)c1ccco1)Nc1ncc(Cl)cc1Cl,inactive
18,Cn1ccc(C(=O)NC(=S)Nc2ccc([N+](=O)[O-])cc2O)n1,inactive
19,COc1ccc(C(=O)NNC(=O)C(=O)N2CCCCC2)cc1OC,inactive
20,Cc1ccccc1CS(=O)(=O)Cc1ccc(C(=O)NCc2ccco2)o1,inactive
21,O=C(NCc1n[nH]c(=S)n1-c1ccccc1)c1ccco1,inactive
22,COc1ccc(C(=O)COC(=O)CNS(=O)(=O)c2ccc(C)cc2)cc1,inactive
23,COc1cccc(NCc2cc(=O)oc3cc(-c4ccccc4)c(O)cc23)c1,inactive
24,CC(=O)c1cccc(NC(=O)COC(=O)c2ccccc2C)c1,inactive
25,O=C(Cn1c(=O)oc2ccccc21)Nc1cccc(Cl)c1,inactive
26,COc1ccccc1NC(=O)Nc1cccc(C)n1,inactive

row,Structure (SMILES),outcome
1,COc1cccc(C(=O)NCc2ccccc2OC)c1,inactive
2,COC(=O)c1cc2oc(C)cc2n1CC(=O)N(C)c1ccccc1,inactive
3,CCOC(=O)Cn1cc(C(=O)c2ccco2)c2ccccc21,inactive
4,COc1ccc(-c2cc(C)no2)cc1S(=O)(=O)N(C)c1cccc(C)c1,inactive
5,COc1ccccc1C(=O)COC(=O)c1nc2nc(C)cc(C)n2n1,inactive
6,CCCSC1=N/C(=C\C=C\c2ccco2)C(=O)S1,inactive
7,COc1cccc(NC(=O)Cn2nnc(C(=O)Nc3ccccc3)c2N)c1,inactive
8,CC(C)(C)NC(=O)Cn1nnc(-c2ccccc2Cl)n1,inactive
9,COc1ccc(OC)c(NC(=O)NNC(=O)c2cc3occc3[nH]2)c1,inactive
10,COc1ccc(CC(=O)OCC(=O)NC(=O)NC23CC4CC(CC(C4)C2)C3)cc1,inactive
11,Cc1ccc(NC(=O)CN(C)C(=O)c2cc(-c3ccco3)nc3ccccc23)cc1,inactive
12,CCc1nc(C)cn1S(=O)(=O)c1cc(C)c(OC)c(C)c1C,inactive
13,COc1cccc(OCCn2cc(/C=N/NC(=O)c3ccncc3)c3ccccc32)c1,inactive
14,Cc1cccc(OCC(=O)N2CCN(C(=O)Cc3ccccc3)CC2)c1,inactive
15,COc1cc(/C=N/NC(=O)Cn2nc([N+](=O)[O-])cc2C)cc(Br)c1OCc1ccccc1,inactive
16,COc1ccc2c(c1OC)C(=O)N1C2SC(C)(C)[C@H]1C(=O)NCCCOC(C)C (some centres undefined),inactive
17,Cc1cccc(-n2c(O)c(C=NCCCN3CCOCC3)c3ccccc3c2=O)c1,inactive
18,Nc1ccccc1C#Cc1ccc([N+](=O)[O-])cc1,inactive
19,Cc1cccnc1C(NC(=O)C1CCN(CCCc2ccccc2)CC1)c1ccc(Cl)cc1 (centres undefined),inactive
20,CON(C)C(=O)c1ccccc1N(C)C(=O)OC(C)(C)C,inactive
21,O=C(CSc1nnc(Cc2ccccc2)o1)c1ccc2c(c1)OCO2,inactive
22,CC1CCN(S(=O)(=O)c2ccc(NC(=O)Cn3nnc(-c4ccccc4F)n3)cc2)CC1,inactive
23,O=C(CSc1ccc(-c2nc3ccccc3[nH]2)cn1)Nc1ccc(S(=O)(=O)NC2CC2)cc1,inactive
24,Cc1ccc(NC(=O)COC(=O)c2cccc(S(=O)(=O)N3CCCCCC3)c2)cc1,inactive
25,Cc1ccc(C)c(OCCC(=O)OCC(=O)Nc2cccc(S(=O)(=O)N3CCCC3)c2)c1,inactive
26,CC(Sc1nnc(CNc2cccc3ccccc23)n1-c1ccccc1)C(=O)N/N=C/c1ccco1 (centres undefined),inactive

row,Structure (SMILES),outcome
1,Cc1cc(C)c2sc(N(CCCN(C)C)C(=O)c3ccc(S(=O)(=O)N4CCCc5ccccc54)cc3)nc2c1,inactive
2,CC1(C)Oc2ccc3ccc(=O)oc3c2/C(=C/O)C1=O,inactive
3,COc1ccc(C2NC3=C(CCC3)C3(C#N)C4(N=C(N)C23C#N)OCCO4)cc1 (centres undefined),inactive
4,O=C(Cc1ccc(Cl)cc1)Nc1ccc(N2CCN(C(=O)c3ccco3)CC2)c(Cl)c1,inactive
5,Cc1nn(-c2ccccc2)c(Cl)c1/C=N/NC(=O)c1cccnc1,inactive
6,CCOC(=O)c1c(C)nc2sc3c(=O)n(-c4ccc(C(C)=O)cc4)cnc3c2c1-c1ccc(OC)cc1,inactive
7,C=CCOc1ccc(C2OC34CCCCC3C(C#N)(C#N)C2(C#N)C(=N)O4)cc1 (centres undefined),inactive
8,N/C(CSc1ccc(Cl)cc1)=N\NC(=O)c1ccncc1,inactive
9,Cc1c(NC(=O)c2ccc3ncccc3c2)c(=O)n(-c2ccccc2)n1C,inactive
10,COC(=O)c1cc(C)nc2c1C(=O)C(=O)C=C2N1CCOCC1,inactive
11,Cc1ccc(OCCC(=O)OCC(=O)c2c(N)n(CC(C)C)c(=O)n(C)c2=O)cc1,inactive
12,CCC(=O)c1cccc(-c2ccccc2)c1CC,inactive
13,COc1ccc(CN(C)C(=O)c2ccc(OCC(=O)Nc3cccc(C(F)(F)F)c3)c(OC)c2)c(OC)c1,inactive
14,COc1cc(OC)c(C2=NOC(C(=O)Nc3c(C)n(C)n(-c4ccccc4)c3=O)C2)cc1Cl (centres undefined),inactive
15,CCCCOc1ccc(Nc2cc(Cl)ccc2C(=O)O)cn1,inactive
16,N#CCC(=O)Nc1ccc(C(=O)OCC(=O)Nc2cccc(C(F)(F)F)c2)cc1,inactive
17,Cc1ccc(NC(=O)CN2C(=O)S/C(=C/c3ccc(-c4cc(C(=O)O)ccc4C)o3)C2=O)cc1C,inactive
18,O=C(NCc1ccccc1)C1=C[C@@H](c2ccc(C(F)(F)F)cc2)C[C@@H](OCCCCO)O1,inactive
19,NC(Cc1ccc(C(F)(F)F)cc1)c1csc(NC(=O)Nc2ccccc2Cl)n1 (centres undefined),inactive
20,Cc1onc(C(=O)N2CCC(C(N)=O)CC2)c1-c1ccccc1Cl,inactive
21,COc1cc(NC(=O)C2CCN(S(=O)(=O)c3ccc(Cl)cc3)CC2)ccc1-n1cnnn1,inactive
22,CSc1cccc(CN2CCC(CCC(=O)NC3CC3)CC2)c1,inactive
23,S=c1nc(-c2ccco2)[nH][nH]1,inactive
24,COc1ccc(OC)c(-n2c(-c3cc(-c4ccco4)[nH]n3)n[nH]c2=S)c1,inactive
25,Cc1nnc(NC(=O)C2CC(=O)N(c3ccc4c(c3)OCCO4)C2)s1 (centres undefined),inactive
26,COc1ccc(C2(CNC(=O)C(c3ccccc3)c3ccccc3)CCOCC2)cc1OC,inactive
